PubChem BioAssay AID430 (Sanford-Burnham Center for Chemical Genomics, 2006)
The campaign covered roughly 63,000 compounds. About 1,100 (1.7%) were called active. Rule as the data show it: active = cytotoxicity above about 50%; inactive = the rest. The sample as a whole holds a higher share of actives than the screen did. Potency and affinity values are given separately.

test: cytotoxicity in HPDE-C7 cells, cell-based, fluorescence, HTS (AID 430); settings: HPDE-C7 pancreatic duct cells viability, at 10 µM, stronger effect = higher value;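 also: cells exposed to compound for 48 hours before viability readout; 0% = vehicle and 100% = reference cytotoxic drug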

SMILES	cytotoxicity
Oc1c(CN2CCc3ccccc3C2)cc(Cl)c2cccnc12	7.8% (inactive)
O=c1oc(-c2cccs2)nc2sc3c(c12)CCCCC3	52% (active)
Cc1cccc(NC(=O)c2cc3c(n(-c4ccccc4)c2=O)CCCC3=O)n1	9.4% (inactive)
CCOC(=O)CSC1=C(C#N)C(c2ccc(C)s2)CC(=O)N1 (stereo not given)	54.7% (active)
CCOC(=O)c1cc(-c2ccncc2)nc2c1c(C)nn2C	4% (inactive)
Cc1noc(C)c1CSc1ncnc2ccccc12	4.7% (inactive)
Cc1ccccc1NC(=O)N1CCCC(c2nc(-c3ccc(C(C)C)cc3)no2)C1 (stereo not given)	33.3% (inactive)
CSc1nc(=NC(C)=O)ss1	-2% (inactive)
COc1cc2c(cc1OC)C1=C(C#N)CN(CC(=O)O)CN1CC2	-4.5% (inactive)
CCOC(=O)C1CCCN(C(=O)c2cn(CC)c3ccc(S(=O)(=O)N4CCCC4)cc3c2=O)C1 (stereo not given)	-6.2% (inactive)
Cc1cc(C(=O)N2CCN(Cc3ccc4c(c3)OCO4)CC2)on1	0.3% (inactive)
CCOC(=O)c1c(O)c2c(n(Cc3ccco3)c1=O)CCCC2	-1.8% (inactive)
C=CCN(CC=C)S(=O)(=O)c1ccc2nsnc2c1	-6.7% (inactive)
CCn1c(=O)c(C(=O)Nn2c(C)nc3ccccc3c2=O)c(O)c2ccccc21	21.7% (inactive)
COc1ccc(NC(=O)c2nc[nH]c2C(=O)Nc2ccccc2C)cc1	55.3% (active)
Cc1ccc2oc(-c3ccc(NC(=O)c4ccc5c(c4)OCO5)cc3)nc2c1	71.1% (active)
Cc1cccc(-c2nnc(-c3ccc(N)cc3)o2)c1	-2% (inactive)
Cc1ccc(C(=O)NCCn2cc(SCC(=O)Nc3nnc(C)s3)c3ccccc32)cc1	-2% (inactive)
CCc1c(C(=O)Nc2ccc(S(=O)(=O)N3CCOCC3)cc2)csc1C	11% (inactive)
COC(=O)c1ccc(Oc2cc(C)nc(-n3nc(C)cc3C)n2)cc1	54.2% (active)
CCOC(=O)c1c(N)n[nH]c1-c1ccc(OC)cc1	2.4% (inactive)
COc1ccc(S(=O)(=O)N2CC(C)N(S(=O)(=O)c3ccc(OC)cc3)CC2C)cc1 (stereo not given)	-4.1% (inactive)
CSc1nc(SCC(=O)NCc2ccco2)c2c3c(sc2n1)CN(C)CC3	-9.6% (inactive)
CCN(CC)c1ccc(C2Nc3cccc4cccc(c34)N2)c(O)c1	30.4% (inactive)

SMILES	cytotoxicity
CCOc1ccccc1NC(=O)CN(c1ccc(C)cc1)S(=O)(=O)c1c(C)n[nH]c1C	52.3% (active)
CCOc1ccc(-c2noc(-c3cccnc3)n2)cc1OC	0.1% (inactive)
O=C(O)C1C2C=CC3(CN(Cc4ccccn4)C(=O)C13)O2 (stereo not given)	63.6% (active)
S=C1SCN(Cc2ccccn2)CN1Cc1ccco1	64.7% (active)
CCOC(=O)CSC1=C(C#N)C(c2ccco2)C(C(=O)OCc2ccccc2)=C(C)N1 (stereo not given)	58.8% (active)
COc1cc(C(=O)Nc2cccc(-c3nncn3C)c2)cc(OC)c1OC	-13.4% (inactive)
O=C(O)c1ccccc1C(=O)N1CCN(c2cccc(Cl)c2)CC1	6.7% (inactive)
O=C(NC1CCCC1)C1CC(=O)N(C2CCCCCCC2)C1 (stereo not given)	-18% (inactive)
CCCCCn1c(CN2CCN(Cc3ccccc3)CC2)nc2c1c(=O)[nH]c(=O)n2C	0% (inactive)
Cc1cc(C)c(C#N)c(SCS(=O)Cc2ccccc2)n1 (stereo not given)	-16.4% (inactive)
Cc1cccc(OCC(=O)Nc2cc(C)ccc2O)c1	-6% (inactive)
O=C(COc1ccc(-c2nnco2)cc1)N1CCN(S(=O)(=O)c2ccccc2)CC1	-13% (inactive)
Cc1ccc(NC(=O)N2CCCC2C(=O)NCCc2ccccc2)cc1 (stereo not given)	-9.2% (inactive)
COc1ccc(NC(=O)CS(=O)CC(=O)Nc2cc(Cl)ccc2OC)cc1 (stereo not given)	-12.2% (inactive)
O=C(O)CCC(=O)c1ccc2c(c1)OCCO2	0% (inactive)
CC(OC(=O)C1CCCO1)C(=O)NC1CCCC1 (stereo not given)	5.3% (inactive)
CCOC(=O)c1oc2ccc(S(=O)(=O)N3CCOCC3)cc2c1C	3.6% (inactive)
Cc1cc(C2N=C(N)Nc3nc4ccccc4n32)c(C)n1-c1ccccc1Cl (stereo not given)	2.7% (inactive)
COc1ccc(-c2cc3ccccc3n2CC(O)CN2CCN(CCO)CC2)cc1 (stereo not given)	52.6% (active)
NC(=O)COC(=O)c1ccc(S(=O)(=O)N2CCCCCC2)cc1	10.2% (inactive)
CCN1CCN(c2ncc(C(=O)Nc3cc(Cl)ccc3OC)c3ccccc23)CC1	82.5% (active)
CCOc1ccccc1Nc1nc(N)nc(CSc2nncn2C)n1	-1.9% (inactive)
O=C(NCC1COCCO1)C1CCN(S(=O)(=O)c2ccccc2)CC1 (stereo not given)	-6.9% (inactive)
COc1ccc(NC(C)=O)cc1NC(=O)CN1CCN(CC(=O)Nc2ccc(Cl)cc2)CC1	-12.5% (inactive)

SMILES	cytotoxicity
CC[C@]1(O)C[C@@H]2CN(CCc3c([nH]c4ccccc34)[C@@](C(=O)OC)(c3cc4c(cc3OC)N(C)[C@H]3[C@@](O)(C(=O)OC)[C@H](OC(C)=O)[C@]5(CC)C=CCN6CC[C@]43[C@@H]65)C2)C1	67.3% (active)
COCCn1c(SCC(=O)N2CCCc3ccccc32)nnc1-c1ccco1	-4.5% (inactive)
COc1ccc(-c2cc(O)cc(O)c2)cc1	-7.5% (inactive)
CC(C)=C(C#N)c1nc2ccccc2s1	-8.8% (inactive)
CS(=O)(=O)N1CCc2cc(S(=O)(=O)Nc3ccc4oc5c(c4c3)CCCC5)ccc21	80% (active)
C=CCN1C(=O)C(CC(=O)O)SC1=Nc1c(C)n(C)n(-c2ccccc2)c1=O (stereo not given)	-3.1% (inactive)
c1ccc2oc(NC3=NCN(CC4CCCO4)CN3)nc2c1 (stereo not given)	-19.3% (inactive)
CC(C)c1ccc2c(c1)C(=O)NC(C)(C)C2	1.8% (inactive)
CCC(=O)c1ccc(O)cc1	-18.7% (inactive)
CCOC(=O)C1CCCN(CCCc2ccccc2)C1 (stereo not given)	-2.8% (inactive)
CCOC(=O)N1CCN(c2ncnc3c2[nH]c2ccc(OC)cc23)CC1	-5% (inactive)
CCOCCCNC(=O)C(NC(=O)c1ccc(=O)[nH]c1)c1ccccc1 (stereo not given)	2.7% (inactive)
CCc1nnc(NC(=O)CSc2nc3c(cc2C#N)CCCC3)s1	-1.1% (inactive)
Cc1cc(C(=O)CN2C(=O)c3ccccc3C2=O)c(C)n1C1CC1	6.6% (inactive)
COc1ccc(NC(=O)CSc2nnc(-c3ccccc3C)n2N)cc1OC	-3.3% (inactive)
COCC(C)NC(=O)c1cc(-c2ccc(OC)c(OC)c2)on1 (stereo not given)	-3% (inactive)
COc1ccc(NC(=O)CSc2nc3c(c(=O)n2-c2ccc(F)cc2)SCC3)cc1	14.2% (inactive)
CN1CCN(C(=O)c2cccc(S(=O)(=O)N3CCCCC3)c2)CC1	-2.6% (inactive)
CCN(CC)CCOc1nc(C)nc2c1oc1ccccc12	-0.5% (inactive)
CCOC(=O)Cn1nnc(-c2ccc(OCC(C)C)cc2)n1	-9.5% (inactive)
CCOC(=O)C1CCN(Cc2ccc(O)c3ncccc23)CC1	60.3% (active)
O=C(NCc1ccco1)C1CN(S(=O)(=O)c2ccccc2)CCN1S(=O)(=O)c1ccccc1 (stereo not given)	-23.1% (inactive)
CC1=C(C(N)=O)C(c2cccnc2)n2nc(-c3cccc(C)c3)nc2N1 (stereo not given)	-15.3% (inactive)
Nc1c(C(=O)NCCN2CCOCC2)c2nc3ccccc3nc2n1-c1ccc2c(c1)OCO2	1% (inactive)

SMILES	cytotoxicity
CCc1nc2sc3c(c2c(=O)n1N)CCC3	1.2% (inactive)
O=C(CSc1nnc(CNC(=O)c2ccccc2F)o1)Nc1ccc2c(c1)OCCO2	1.1% (inactive)
N#Cc1cc(Oc2cccc3cccnc23)c(-n2nnc3ccccc32)cc1C#N	63.7% (active)
COc1ccccc1C(=O)N1CCN(C(=O)COc2cccc(C)c2)CC1	-7.6% (inactive)
O=C(O)c1cc(Cl)ccc1NC(=O)C1CCCO1 (stereo not given)	-8.9% (inactive)
Cn1c(OCc2cccnc2)nc2c1c(=O)n(Cc1ccc(Cl)cc1)c(=O)n2C	44% (inactive)
CCOC(=O)c1[nH]c(C)c(C(=O)NCc2ccccn2)c1C	-28.2% (inactive)
Cc1cc(N2CCOCC2)n2nc(-c3cccc(F)c3)cc2n1	-16.6% (inactive)
CCOC(=O)CSc1nnc([C@@H](NC(=O)OC(C)(C)C)C(C)C)o1	8.2% (inactive)
Cc1ccc(S(=O)(=O)CCC(=O)OCC(=O)Nc2cc(C)on2)cc1	-14.2% (inactive)
Cc1onc(-c2ccccc2)c1C(=O)Nc1cccc2nsnc12	-11.7% (inactive)
O=C(Cn1nnc(-c2ccc(N3CCOCC3)cc2)n1)OC1CCCCC1	-25.2% (inactive)
CC(=O)CSc1ncnc2nc[nH]c12	5.4% (inactive)
CC(C)c1nc2sc3c(SCC(=O)NCc4ccco4)ncnc3c2c2c1CCC2	5.7% (inactive)
O=C(OCc1nc2ccccc2s1)C1CCN(C2=NS(=O)(=O)c3ccccc32)CC1	1.1% (inactive)
COc1ccc(-n2nnnc2SCC(=O)c2cccc(OC)c2)cc1	6.3% (inactive)
COCc1cc(=O)[nH]c(Nc2nc3ccc(C)cc3o2)n1	51.7% (active)
CCc1nccn1S(=O)(=O)c1ccc(C)c(C)c1	2.1% (inactive)
COc1ccc(C2C(C#N)=C(C)NC3=C2C(=O)c2ccccc23)cc1 (stereo not given)	55.2% (active)
O=C(Oc1ccc2c(c1)OCO2)c1ccncc1	10.6% (inactive)
COc1ccc(C2CC(c3c(O)cc(C)oc3=O)=NCCS2)c(OC)c1 (stereo not given)	71.1% (active)
Cc1cccc(N(CC(=O)NC2CCCC2)C(=O)CS(=O)CC(=O)Nc2ccc3c(c2)OCO3)c1 (stereo not given)	0.1% (inactive)
COc1ccccc1CNC(=O)CN(c1ccc(C)cc1)S(=O)(=O)c1c(C)n[nH]c1C	4.9% (inactive)
